This is an account of results in ChEMBL document CHEMBL1201862, “PubChem BioAssay data set” (2004).

Out of some 350,000 compounds screened, about 31,000 (8.9%) were called active. Another 15% or so got no clear call; they are omitted. The rule behind the calls is not given here. The full list was thinned out, with actives kept by preference.

For this test, the target named is T1, Histone-lysine N-methyltransferase EHMT2 (Homo sapiens) (UniProt Q96KQ7).
T1 sequence (whole entry): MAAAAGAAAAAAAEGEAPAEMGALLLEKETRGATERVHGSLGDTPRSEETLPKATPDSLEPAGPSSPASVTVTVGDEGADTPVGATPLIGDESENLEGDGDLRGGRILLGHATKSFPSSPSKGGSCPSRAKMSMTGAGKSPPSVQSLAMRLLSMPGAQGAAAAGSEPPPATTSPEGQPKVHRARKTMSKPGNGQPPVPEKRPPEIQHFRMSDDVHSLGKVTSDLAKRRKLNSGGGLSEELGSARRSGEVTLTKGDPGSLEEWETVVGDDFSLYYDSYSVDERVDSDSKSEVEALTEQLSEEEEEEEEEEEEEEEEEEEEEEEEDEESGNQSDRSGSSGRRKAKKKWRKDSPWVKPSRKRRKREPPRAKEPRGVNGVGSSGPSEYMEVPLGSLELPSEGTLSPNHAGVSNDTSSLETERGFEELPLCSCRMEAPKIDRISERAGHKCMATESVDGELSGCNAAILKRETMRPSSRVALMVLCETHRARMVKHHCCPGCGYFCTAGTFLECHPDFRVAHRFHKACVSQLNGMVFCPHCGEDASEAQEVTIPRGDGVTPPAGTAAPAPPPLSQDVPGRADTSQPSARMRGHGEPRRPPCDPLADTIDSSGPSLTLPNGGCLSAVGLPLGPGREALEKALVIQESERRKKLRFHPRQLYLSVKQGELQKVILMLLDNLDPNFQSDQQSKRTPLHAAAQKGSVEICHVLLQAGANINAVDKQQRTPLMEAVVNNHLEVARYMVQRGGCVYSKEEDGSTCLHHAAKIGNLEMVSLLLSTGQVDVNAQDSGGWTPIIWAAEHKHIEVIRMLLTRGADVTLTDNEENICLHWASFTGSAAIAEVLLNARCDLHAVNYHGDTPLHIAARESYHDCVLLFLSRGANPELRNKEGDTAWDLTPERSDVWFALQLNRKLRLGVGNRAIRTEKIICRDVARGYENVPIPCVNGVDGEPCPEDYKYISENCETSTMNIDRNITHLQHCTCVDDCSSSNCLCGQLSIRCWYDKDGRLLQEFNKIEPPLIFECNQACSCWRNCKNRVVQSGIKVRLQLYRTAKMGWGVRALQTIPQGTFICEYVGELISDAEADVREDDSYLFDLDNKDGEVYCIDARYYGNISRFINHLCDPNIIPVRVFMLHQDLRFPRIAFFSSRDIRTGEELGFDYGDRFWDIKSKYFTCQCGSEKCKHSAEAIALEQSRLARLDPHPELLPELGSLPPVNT
The experiment in a line: qHTS Assay for Inhibitors of Histone Lysine Methyltransferase G9a. [Related pubchem assays (depositor defined):AID504404]. Type of test: functional.
`Cl[Te]1(Cl)OCCO1`: the Potency was 7.94 µM (active).
